The record followed here is PubChem BioAssay (Tox21).

Inconclusive results are not listed. Where a structure was tested more than once in an assay, its records may differ in their call. The source made the active and inactive calls. Unless noted, calls follow the shape of the full dose curve.

Test [1] deals with Nuclear receptor subfamily 1 group I member 3 (Homo sapiens) (UniProt Q14994). The experiment in a line: qHTS assay to identify small molecule antagonists of the constitutive androstane receptor (CAR) signaling pathway (AID 1224838; active = well fitted curve in the direction sought with a large enough effect in the repeat runs; an effect the other way counts as inactive or inconclusive; also: nearly all actives have a fitted effect of over 40% in size; also: potency is read from the fitted curve at half-maximal effect). In short, it runs like this: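 CITCO-stimulated (50 nM final) HepG2 cells stably transfected with hCAR and CYP2B6-2.2kb luciferase were exposed to compounds at 15 concentrations for 24 h at 37 C/5% CO2. A luciferase reagent was added and luminescence recorded after 30 min.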
A general note: qHTS replaces the single test concentration by a dilution series.

The target is the same in test [2]. The experiment in a line: qHTS assay to identify small molecule agonists of the constitutive androstane receptor (CAR) signaling pathway (AID 1224839; active = well fitted curve in the direction sought with a large enough effect in the repeat runs; an effect the other way counts as inactive or inconclusive; also: nearly all actives have a fitted effect of over 15% in size; also: potency is read from the fitted curve at half-maximal effect;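 as to activation: HepG2 cells stably carrying human CAR and a CYP2B6 luciferase reporter; series mostly up to about 92 µM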). In short, it runs like this: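 Luminescence read-out (ONE-Glo, 30 min, room temperature) from double-stable HepG2-CYP2B6-hCAR cells exposed 24 h to 15-point compound series in presence of 0.75 uM PK11195 final.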

Test [3] can be described thus: qHTS assay to identify small molecule antagonists of the estrogen related receptor signaling pathway with the pleiotropic PPARgamma coactivator (PGC) from Tox21 10K library - cell viability counter screen (AID 1224840; active = well fitted cell-killing curve with a large enough effect in the repeat runs, not every such curve was filed as active; also: nearly all actives have a fitted effect of over 40% in size). In short, it runs like this:
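Viability counter screen, PGC/ERR cells: 17.5 h compound exposure at 37 C, CellTiter-Fluor fluorescence endpoint.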

Test [4] is described as follows: qHTS assay to identify small molecule antagonists of the estrogen related receptor signaling pathway with the pleiotropic PPARgamma coactivator (PGC) from Tox21 10K library (AID 1224841; call rule not given here; also: series mostly up to about 92 µM; actives are mostly falling curves and most rising ones were filed inactive; nearly all actives have a fitted effect of over 50% in size). In short, it runs like this: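 In the PGC/ERR line, DMSO solutions of test chemicals are pin-delivered to 2,000 cells/well six hours after dispensing. Following eighteen hours' incubation, One-Glo reagent is added and luminescence recorded.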

Test [5] in a line: qHTS assay to identify small molecule agonists of the estrogen related receptor signaling pathway with the pleiotropic PPARgamma coactivator (PGC) from Tox21 10K library (AID 1224842; active = well fitted curve in the direction sought with a large enough effect in the repeat runs; an effect the other way counts as inactive or inconclusive; also: nearly all actives have a fitted effect of over 15% in size). In short, it runs like this:
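PGC/ERR reporter cells (NTP line) were seeded 2,000 per well, rested 6 h at 37 C/5% CO2, then pin-dosed with compounds in DMSO for 18 h at 37 C; luciferase read by One-Glo luminescence after 30 min at room temperature.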

The target of test [6] is Thyrotropin receptor (Homo sapiens) (UniProt P16473). The experiment in a line: qHTS assay to identify small molecule agonists of the thyroid stimulating hormone receptor (TSHR) signaling pathway (AID 1224843). Also: nearly all actives have a fitted effect of over 45% in size. Also: potency is read from the fitted curve at half-maximal effect. In short, it runs like this:
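Compounds are titrated over 15 concentrations, in triplicate, onto TSHR-HEK293 cells seeded at 800/well. Plates sit 30 min at room temperature before cAMP-d2 and anti-cAMP cryptate are added; signal is read after a further hour.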

Test [7] can be described thus: qHTS assay to identify small molecule agonists of the hypoxia (HIF-1) signaling pathway - cell viability counter screen (AID 1224844). Also: nearly all actives have a fitted effect of over 50% in size. In short, it runs like this: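 Same wells as the HIF-1 reporter screen; ME-180 cells carrying HRE-bla, 17 hr treatment at 37C; CellTiter-Glo luminescence read after 30 min at room temperature.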
Test [8] is described as follows: qHTS assay to identify small molecule agonists of H2AX (AID 1224845; active = well fitted activation curve with a large enough effect in the signal ratio in the repeat runs, not every such curve was filed as active; the % refers to the signal ratio). In short, it runs like this: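 Wild-type CHO-K1 cells plated overnight, then exposed 3 hr at 37C to compounds at 15 concentrations (0.76% DMSO). Lysed, then HTRF anti-pH2AX(S139)-cryptate/anti-H2AX-d2 detection after 24 hr at room temperature; emissions 665 and 620 nm.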
A short description of test [9]: qHTS assay to identify small molecule agonists of the hypoxia (HIF-1) signaling pathway (AID 1224846; active = well fitted activation curve with a large enough effect in the signal ratio in the repeat runs, not every such curve was filed as active; the % refers to the signal ratio). In short, it runs like this:
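In ME-180 cells bearing an HRE-bla construct, 17 h treatment with DMSO-dissolved compounds at 37C was followed by CCF4-AM loading to quantify reporter induction.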

Test [10] can be described thus: qHTS assay to identify small molecule agonists of H2AX - cell viability counter screen (AID 1224847). Also: top concentration of the series differs between compounds; nearly all actives have a fitted effect of over 30% in size. In short, it runs like this:
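CHO-K1 wt, 1000 cells/well, o/n 37C; cpds 15 conc, 3 h 37C, 0.76% DMSO; CellTiter-Glo, 30 min RT, luminescence.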

Thyrotropin receptor (Homo sapiens), sequence (P16473 whole entry, looked up): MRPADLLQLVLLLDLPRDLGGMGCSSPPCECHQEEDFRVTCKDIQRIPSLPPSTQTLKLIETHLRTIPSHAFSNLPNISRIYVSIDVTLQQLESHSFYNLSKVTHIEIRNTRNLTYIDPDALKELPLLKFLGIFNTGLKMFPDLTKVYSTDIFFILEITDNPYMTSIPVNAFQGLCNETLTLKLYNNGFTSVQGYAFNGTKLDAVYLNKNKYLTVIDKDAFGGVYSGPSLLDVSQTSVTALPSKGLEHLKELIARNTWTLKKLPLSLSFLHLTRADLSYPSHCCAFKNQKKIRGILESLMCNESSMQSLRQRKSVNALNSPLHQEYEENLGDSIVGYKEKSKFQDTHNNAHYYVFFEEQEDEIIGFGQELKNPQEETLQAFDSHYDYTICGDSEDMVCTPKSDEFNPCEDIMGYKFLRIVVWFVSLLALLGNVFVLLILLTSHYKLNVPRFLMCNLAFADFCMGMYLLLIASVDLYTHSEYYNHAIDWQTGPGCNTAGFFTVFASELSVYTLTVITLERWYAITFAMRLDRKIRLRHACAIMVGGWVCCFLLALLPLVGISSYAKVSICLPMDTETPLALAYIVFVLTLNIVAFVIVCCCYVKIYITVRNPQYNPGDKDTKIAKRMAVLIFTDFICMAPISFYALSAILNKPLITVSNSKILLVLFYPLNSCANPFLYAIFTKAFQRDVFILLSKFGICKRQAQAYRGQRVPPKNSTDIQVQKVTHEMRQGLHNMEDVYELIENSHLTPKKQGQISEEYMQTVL
Nuclear receptor subfamily 1 group I member 3 (Homo sapiens), sequence (Q14994 whole entry, looked up): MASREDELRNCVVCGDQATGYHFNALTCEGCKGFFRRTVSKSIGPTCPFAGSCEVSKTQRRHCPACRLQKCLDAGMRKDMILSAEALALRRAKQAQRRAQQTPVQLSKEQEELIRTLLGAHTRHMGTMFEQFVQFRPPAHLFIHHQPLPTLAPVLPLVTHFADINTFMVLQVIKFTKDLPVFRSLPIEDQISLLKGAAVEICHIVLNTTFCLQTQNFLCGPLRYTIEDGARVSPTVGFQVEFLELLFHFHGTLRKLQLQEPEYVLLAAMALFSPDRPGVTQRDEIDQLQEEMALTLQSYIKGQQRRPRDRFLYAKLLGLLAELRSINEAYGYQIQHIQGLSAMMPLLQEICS

With `O=C(O)c1ccccc1C(c1ccc(O)cc1)c1ccc(O)cc1`, the Potency entry in test [1], in [2], in test [3], in test [4], in test [6] and in test [7] was “inactive” in each case. Besides, the Potency entry in test [8] and in test [10] was “inactive” each time. The compound was called inactive in test [5] and in [9].
As for `O=c1[nH]nnc2ccccc12`, the Potency entry in test [1], in [2], in test [3], in [4], in test [6] and in [7] was “inactive” throughout. Also, the Potency result in test [8] and in test [10] was “inactive” throughout. Further, the outcome in test [5] and in test [9] was inactive.
As for `CN(C)CCOCCN(C)C`, the Potency result in test [1], in test [2], in test [3], in test [4], in test [6] and in test [7] was “inactive” in each case. In addition, the Potency entry in test [8] was “inactive”. Further, the call in test [5] and in [9] was inactive.
On to `CC(C)(N)CO`, for which the Potency entry in test [1], in [2], in test [3], in test [4], in test [6] and in test [7] was “inactive” each time. Besides, in test [8], the Potency result is “inactive”. The compound was classed as inactive in [5] and in test [9].
As for `CC(=O)Nc1cccc(O)c1`, the Potency entry in [1], in test [2], in test [3], in test [6], in test [7] and in test [8] was “inactive” throughout. Besides, the outcome in test [9] was inactive.
As to `ON=C1CCCCC1`, the Potency entry in test [1], in test [2], in [3], in test [4], in test [6] and in [7] was “inactive” each time. For the same compound, in [8], the Potency entry was “inactive”. Moreover, the result in [5] and in test [9] was inactive.
`Fc1ccc(Br)cc1`: the Potency result in [1], in [2], in [3], in [4], in test [7] and in [8] was “inactive” throughout. For the same compound, the call in [5] and in test [9] was inactive. In addition, in test [6], the Potency was 30.9 µM (active) and inactive.
Consider `CCOC(=O)NNc1nncc2ccccc12`, for which the Potency result in test [1], in test [2], in [3], in test [6], in test [7] and in test [8] was “inactive” each time. The call in [9] was inactive.
For `CCCCCCCCCCCCc1ccccc1`, the Potency entry in [1], in test [2], in test [3], in test [4], in [6] and in [7] was “inactive” in each case. In addition, in [8], the Potency result was “inactive”. The result in [5] and in test [9] was inactive.
In the case of `COCCCOc1ccnc(CS(=O)c2nc3ccccc3[nH]2)c1C` (stereo not given), the Potency entry in [1], in [3], in test [4], in test [6], in test [7] and in test [8] was “inactive” in each case. In addition, in test [10], the Potency entry is “inactive”. In test [2], the Potency was 6.83 µM (active). The result in [5] and in test [9] was inactive.
For `CC1=C(C)S(=O)(=O)CCS1(=O)=O`, the Potency result in test [1], in test [3], in test [4], in test [7], in [8] and in test [10] was “inactive” each time. Also, the Potency in [2] was 3.01 µM (active). Also, the outcome in test [5] and in test [9] was inactive.
As for `N[C@@H](Cc1cc(I)c(Oc2cc(I)c(O)c(I)c2)c(I)c1)C(=O)O`, the Potency entry in [1], in [2], in test [3], in test [4], in test [6] and in test [7] was “inactive” in each case. Besides, the Potency entry in test [8] was “inactive”. Also, the call in test [5] and in test [9] was inactive.
Regarding `CCC(O)OCCCOC` (stereo not given), the Potency result in test [1], in test [2], in [3], in [4], in [6] and in [7] was “inactive” in each case. Further, in [8], the Potency result was “inactive”. The compound was called inactive in [5] and in test [9].
`CC1=CC(=O)NS(=O)(=O)O1`: in test [1], the Potency was 48.7 µM (active) and inactive. Also, the Potency result in test [2], in test [3], in test [6], in test [7], in [8] and in [10] was “inactive” throughout. Moreover, in test [9], the outcome was inactive.
`C/C=C1/CC2C=CC1C2` (stereo not given): the Potency result in test [1], in test [2], in [3], in [7], in test [8] and in test [10] was “inactive” each time. Also, in test [9], the call was inactive.
Consider `CCCCCCCCCCCCS`, for which the Potency result in [1], in test [2], in test [3], in test [6], in test [7] and in [8] was “inactive” in each case. The Potency entry in test [10] is “inactive”. Further, the result in [9] was inactive.
With `O=C(O)c1ccc(C(=O)O)cc1`, the Potency result in test [1], in test [2], in test [3], in test [6], in test [7] and in test [8] was “inactive” throughout. In addition, in [10], the Potency entry is “inactive”. The compound was classed as inactive in test [9].
For `CCCCCC/C(C=O)=C\c1ccccc1`, the Potency result in [1], in test [2], in [3], in [6], in [7] and in test [8] was “inactive” in each case. Also, the Potency entry in test [10] was “inactive”. The compound was classed as inactive in test [9].
For `COc1ccc(Cl)cc1C(=O)NCCc1ccc(S(=O)(=O)NC(=O)NC2CCCCC2)cc1`, the Potency result in test [1], in test [2], in test [3], in test [6], in [7] and in [8] was “inactive” in each case. Moreover, in test [10], the Potency result was “inactive”.
As to `CCCC(C)=O`, the Potency result in test [1], in [2], in [3], in test [7] and in [8] was “inactive” throughout. In addition, the result in test [9] was inactive.
Consider `CC(C)c1ccc(S(=O)(=O)O)cc1`, for which the Potency result in [1], in test [2], in [3], in test [6], in [7] and in [8] was “inactive” throughout. Besides, the Potency entry in test [10] is “inactive”. Moreover, the call in [9] was inactive.
As for `C[Si](O[Si](C)(C)C)O[Si](C)(C)C`, the Potency entry in test [1], in test [2], in [3], in test [6], in test [7] and in test [8] was “inactive” in each case. The Potency entry in test [10] is “inactive”. The outcome in test [9] was inactive.
For `CN(C)CCC(c1ccccc1)c1ccccn1` (stereo not given), the Potency entry in [1], in test [2], in test [3], in test [6], in test [7] and in test [8] was “inactive” each time. Further, the Potency result in test [10] is “inactive”.
For the compound `CC(=O)OCC(=O)[C@@]12N=C(C)O[C@@H]1C[C@H]1[C@@H]3CCC4=CC(=O)C=C[C@]4(C)[C@H]3[C@@H](O)C[C@@]12C`, the Potency entry in [1], in test [2], in test [3], in test [6], in [7] and in [8] was “inactive” in each case. Also, the Potency result in test [10] was “inactive”. Also, the call in test [9] was inactive.
For `CCCCCCCCCCCCOCCO`, the Potency entry in test [1], in [2], in test [3], in test [6], in [7] and in test [8] was “inactive” each time. Besides, the Potency entry in [10] was “inactive”. Besides, the call in test [9] was inactive.
As to `CCCCN(CCCC)CCCC`, the Potency result in test [1], in test [2], in test [3], in [6], in test [7] and in test [8] was “inactive” throughout. Moreover, in test [10], the Potency entry is “inactive”. Further, the compound was classed as inactive in test [9].
